# Experimental data published in paper doi:10.1101/2024.03.05.583629.
# Tests used:
# pT7_6His-AlfaTag-HOXD13 = pT7_6His-AlfaTag-HOXD13 (human, UniProt P35453 263-343); experiment: PADIT-seq; conditions: dsDNA, one strand shown
# pT7_6His-AlfaTag-ZIF268 = pT7_6His-AlfaTag-ZIF268 (human, UniProt P18146 335-423); experiment: PADIT-seq; conditions: dsDNA, one strand shown
# Chain of pT7_6His-AlfaTag-HOXD13 (P35453 263-343): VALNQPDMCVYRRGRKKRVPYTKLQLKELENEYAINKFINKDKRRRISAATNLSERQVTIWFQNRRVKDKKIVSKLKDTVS
Sequence,binding signal (pT7_6His-AlfaTag-HOXD13) [log2FC],binding signal (pT7_6His-AlfaTag-ZIF268) [log2FC]
CTCGAGGATATCAAGATCTGGCCTCGGCACTATAAAAGGAACCTCTAGCTAGCCGACTCACTATAGGGATAATCGCCCTGAGCAAAGACC,2.93 ± 0.0918,0.0278 ± 0.1
CTCGAGGATATCAAGATCTGGCCTCGGCGCGTGGTACGGAACCTCTAGCTAGCCGACTCACTATAGGGATAATCGCCCTGAGCAAAGACC,-0.921 ± 0.116,0.427 ± 0.0903
CTCGAGGATATCAAGATCTGGCCTCGGCGGAGTAAAAGGAACCTCTAGCTAGCCGACTCACTATAGGGATAATCGCCCTGAGCAAAGACC,-0.327 ± 0.108,0.0307 ± 0.0975
CTCGAGGATATCAAGATCTGGCCTCGGCTTTTTAGTTGGAACCTCTAGCTAGCCGACTCACTATAGGGATAATCGCCCTGAGCAAAGACC,0.658 ± 0.103,0.189 ± 0.0984
CTCGAGGATATCAAGATCTGGCCTCGGCATTTTAATAGGAACCTCTAGCTAGCCGACTCACTATAGGGATAATCGCCCTGAGCAAAGACC,2.83 ± 0.073,0.0148 ± 0.0814
CTCGAGGATATCAAGATCTGGCCTCGGCTTTTTACAGGGAACCTCTAGCTAGCCGACTCACTATAGGGATAATCGCCCTGAGCAAAGACC,3.18 ± 0.0923,0.066 ± 0.102
CTCGAGGATATCAAGATCTGGCCTCGGCATTTTACAGGGAACCTCTAGCTAGCCGACTCACTATAGGGATAATCGCCCTGAGCAAAGACC,3.08 ± 0.0772,0.116 ± 0.0849
CTCGAGGATATCAAGATCTGGCCTCGGCGTTTTAACAGGAACCTCTAGCTAGCCGACTCACTATAGGGATAATCGCCCTGAGCAAAGACC,1.92 ± 0.0739,0.0535 ± 0.0797
CTCGAGGATATCAAGATCTGGCCTCGGCGCTTGGGCGGGAACCTCTAGCTAGCCGACTCACTATAGGGATAATCGCCCTGAGCAAAGACC,-0.995 ± 0.12,0.158 ± 0.0966
CTCGAGGATATCAAGATCTGGCCTCGGCCTATGGGCGGGAACCTCTAGCTAGCCGACTCACTATAGGGATAATCGCCCTGAGCAAAGACC,-0.949 ± 0.119,0.0355 ± 0.0969
CTCGAGGATATCAAGATCTGGCCTCGGCGGGTTAAAAGGAACCTCTAGCTAGCCGACTCACTATAGGGATAATCGCCCTGAGCAAAGACC,0.632 ± 0.0825,0.0267 ± 0.0801
CTCGAGGATATCAAGATCTGGCCTCGGCATTTTAATCGGAACCTCTAGCTAGCCGACTCACTATAGGGATAATCGCCCTGAGCAAAGACC,1.1 ± 0.0894,0.0175 ± 0.09
CTCGAGGATATCAAGATCTGGCCTCGGCAGTTGGGCGGGAACCTCTAGCTAGCCGACTCACTATAGGGATAATCGCCCTGAGCAAAGACC,-0.843 ± 0.104,0.102 ± 0.086
CTCGAGGATATCAAGATCTGGCCTCGGCGTTTTAGCAGGAACCTCTAGCTAGCCGACTCACTATAGGGATAATCGCCCTGAGCAAAGACC,0.799 ± 0.115,0.0694 ± 0.112
CTCGAGGATATCAAGATCTGGCCTCGGCCAAGTAAAAGGAACCTCTAGCTAGCCGACTCACTATAGGGATAATCGCCCTGAGCAAAGACC,0.682 ± 0.11,0.0157 ± 0.107
CTCGAGGATATCAAGATCTGGCCTCGGCTCGTGGGCGGGAACCTCTAGCTAGCCGACTCACTATAGGGATAATCGCCCTGAGCAAAGACC,-0.771 ± 0.106,2.74 ± 0.0778
CTCGAGGATATCAAGATCTGGCCTCGGCTTTTTAGTGGGAACCTCTAGCTAGCCGACTCACTATAGGGATAATCGCCCTGAGCAAAGACC,1.59 ± 0.0858,0.00131 ± 0.0904
CTCGAGGATATCAAGATCTGGCCTCGGCCGCCACCGCGGAACCTCTAGCTAGCCGACTCACTATAGGGATAATCGCCCTGAGCAAAGACC,-0.959 ± 0.127,0.142 ± 0.0977
CTCGAGGATATCAAGATCTGGCCTCGGCCGATGGGCGGGAACCTCTAGCTAGCCGACTCACTATAGGGATAATCGCCCTGAGCAAAGACC,-1.02 ± 0.115,0.00701 ± 0.0902
CTCGAGGATATCAAGATCTGGCCTCGGCCTTTTACGGGGAACCTCTAGCTAGCCGACTCACTATAGGGATAATCGCCCTGAGCAAAGACC,3.14 ± 0.0784,0.0515 ± 0.0862
CTCGAGGATATCAAGATCTGGCCTCGGCCTTTTACGAGGAACCTCTAGCTAGCCGACTCACTATAGGGATAATCGCCCTGAGCAAAGACC,3.52 ± 0.0778,0.0308 ± 0.0876
CTCGAGGATATCAAGATCTGGCCTCGGCGACATAAAAGGAACCTCTAGCTAGCCGACTCACTATAGGGATAATCGCCCTGAGCAAAGACC,1.3 ± 0.0763,0.00765 ± 0.0777
CTCGAGGATATCAAGATCTGGCCTCGGCTGTTGGGCGGGAACCTCTAGCTAGCCGACTCACTATAGGGATAATCGCCCTGAGCAAAGACC,-1.03 ± 0.1,0.111 ± 0.0773
CTCGAGGATATCAAGATCTGGCCTCGGCTAATGGGCGGGAACCTCTAGCTAGCCGACTCACTATAGGGATAATCGCCCTGAGCAAAGACC,0.254 ± 0.0964,0.0526 ± 0.0899
